Screening data: PubChem, National Center for Advancing Translational Sciences (NCATS)
G9a block: qHTS Assay for Inhibitors of Histone Lysine Methyltransferase G9a; G9a H3K9 monomethylation, AlphaScreen, 2 h; Potency, µM (doses to about 102 µM), usual class: inhibitors; Histone-lysine N-methyltransferase EHMT2 (Homo sapiens), Q96KQ7; AID 504332, 2011; hit rate 8.8% among 350,000; further: nearly all actives have a fitted effect of over 75% in size
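Quantitative HTS format: methyltransferase activity on a biotin-tagged H3K9 peptide is measured by AlphaScreen, using a rabbit anti-monomethyl-H3K9 antibody with streptavidin donor and anti-IgG acceptor beads. Final levels are 20 nM enzyme, 500 nM peptide, 20 uM SAM; 2 h RT.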
GLS inhibitor: qHTS for Inhibitors of Glutaminase (GLS) | Potency, µM (titrated, usually from 45.5 µM), hits mostly inhibitors | Glutaminase kidney isoform, mitochondrial (Homo sapiens), O94925 | GLS enzymatic activity, qHTS titration | AID 624170, 2012 | hit rate 0.21% among 410,000
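Assay buffer: 45 mM KH2PO4 pH 8.2, 0.02% Tween-20. hKGA acts on L-glutamine (1 mM solution added); product glutamate is reported by an oxidase/peroxidase Amplex Red coupling, with fluorescence taken at baseline and 30 min.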
JMJD2A Tudor inh: qHTS Assay for Inhibitors of JMJD2A-Tudor Domain; Potency, µM (highest dose often 114 µM), actives largely listed as inhibitors; AlphaScreen JMJD2A-Tudor / H3K4me3 peptide binding; Lysine-specific demethylase 4A (Homo sapiens), O75164; AID 504339, 2011; hit rate 4.4% among 390,000; further: nearly all actives have a fitted effect of over 50% in size
HP1b binding inh: HTS for Inhibitors of HP1-beta Chromodomain Interactions with Methylated Histone Tails. Chromobox protein homolog 1 (Homo sapiens), P83916. AlphaScreen HP1-beta / biotin-H3K9me3 peptide binding. Potency, µM (titrated, usually from 114 µM), usual class: inhibitors. hit rate 0.56% among 390,000. AID 540317, 2011; further: nearly all actives have a fitted effect of over 70% in size
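Compound inhibition of the preformed complex between 50 nM HP1-beta and 50 nM biotinylated H3K9me3 peptide was read by AlphaScreen. Buffer was PBS pH 7.4 with 0.01% Tween-20. Incubations ran 30 min at room temperature, with 10 ug/mL donor/acceptor beads.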
BAZ2B block: qHTS Assay for Inhibitors of BAZ2B. Potency, µM (highest dose often 114 µM), actives largely listed as inhibitors. hit rate 4.4% among 360,000. AID 504333, 2011. Bromodomain adjacent to zinc finger domain protein 2B (Homo sapiens), Q9UIF8. AlphaScreen BAZ2B-H3K14Ac peptide displacement; further: nearly all actives have a fitted effect of over 60% in size
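BAZ2B 50 nM plus b-H3(5-23)K14Ac 50 nM, PBS pH 7.4/0.01% Tween-20, 30 min RT; compound added (max 110 uM), 30 min RT; streptavidin donor/Ni-chelate acceptor beads 10 ug/mL final, 20 min dark; AlphaScreen read.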
L3MBTL1 inh: qHTS Assay for the Inhibitors of L3MBTL1 | Lethal(3)malignant brain tumor-like protein 1 (Homo sapiens), Q9Y468 | AlphaScreen L3MBTL1–H3K9me1 peptide binding | Potency, µM (doses to about 57.1 µM), most hits filed as inhibitors | hit rate 0.66% among 230,000 | AID 485360, 2010; further: nearly all actives have a fitted effect of over 60% in size
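Displacement of a biotinylated histone H3(1-15) peptide monomethylated at Lys9 (75 nM) from L3MBTL1 (50 nM) was measured by AlphaScreen after a 30 min room-temperature compound incubation; cefsulodin titration served as intraplate control.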
Of the large screens only hits and unclear results are named; the others gave an inactive call; ! = repeats disagree. The list is not random: actives were taken first. Their share in the collection is about 10%. The call rests on the fitted dose curve; in most records, active means well fitted curve in the direction sought with a large enough effect; inconclusive means small, poorly fitted or top-dose-only effect, or another doubt; inactive means no such curve, though single readings can be large; an effect the other way counts as inactive or inconclusive.

CC(/C=N/n1c(-c2cccnc2)n[nH]c1=S)=C\c1ccccc1	G9a block 0.891µM, GLS inhibitor inconclusive, JMJD2A Tudor inh 20µM, BAZ2B block inconclusive
O=C(CN1C(=O)/C(=C/c2ccccc2)SC1=S)NNC(=O)c1ccccc1O	BAZ2B block 79µM, L3MBTL1 inh inconclusive
CC1CCCCN1CCn1c(=S)[nH]c2ncccc2c1=O (stereo not given)	G9a block inconclusive, JMJD2A Tudor inh 40µM
Cc1ccc(C(=O)CC(C(=O)O)n2cncn2)cc1 (stereo not given)	none (no result: G9a block)
O=C1/C(=C\c2cccc(O)c2O)SC(=S)N1Cc1ccccc1	G9a block 4.5µM, JMJD2A Tudor inh 13µM, HP1b binding inh inconclusive, BAZ2B block 20µM
CCN(CC)C(=O)Cn1c(=O)n(-c2ccc(OC)cc2OC)c(=O)c2c(C)c(C(=O)N(CC)CC)sc21	none (no result: L3MBTL1 inh)
Cn1c2ccccc2c2cc(/C=N/NC(=O)c3cc(O)cc(O)c3)ccc21	G9a block 50µM, GLS inhibitor 16µM, JMJD2A Tudor inh 56µM, HP1b binding inh inconclusive, BAZ2B block 35µM (no result: L3MBTL1 inh)
O=C(Nc1cccc(NC(=O)c2ccccc2Cl)c1)c1ccc([N+](=O)[O-])o1	none (no result: L3MBTL1 inh)
O=C(NCc1ccco1)c1cnc2n(c1=O)CCS2	G9a block 50µM
CCOC(=O)C1CCN(c2cc3c(cc2NC(=O)c2ccccc2Br)n(C)c(=O)n3C)CC1	JMJD2A Tudor inh inconclusive, BAZ2B block 50µM (no result: G9a block, L3MBTL1 inh)
COc1ccc(-c2cn3nc(N4CCC(C(=O)Nc5cc(Cl)ccc5C)CC4)sc3n2)cc1	none (no result: L3MBTL1 inh)
O=C(N/N=C/c1ccc(OC(=O)c2ccccc2)cc1)c1cccnc1	G9a block 20µM, HP1b binding inh inconclusive, BAZ2B block inconclusive (no result: L3MBTL1 inh)
COc1ccc(N2CCN(C(=O)c3cc4c(-c5ccc(Cl)cc5)nn(C)c4s3)CC2)cc1	G9a block 35µM, JMJD2A Tudor inh inconclusive, BAZ2B block 10µM (no result: L3MBTL1 inh)
COC(=O)CNC(=O)C12CC3(C)CC(C)(CC(C)(C3)C1)C2	none (no result: L3MBTL1 inh)
N#CC1=C(S)N(c2ccccc2)C2(CCCCC2)NC1=O	G9a block inconclusive, BAZ2B block inconclusive
CCCN(CCC)C(=O)c1cn(CC)c2ccc(S(=O)(=O)N3CCCCC3)cc2c1=O	none (no result: L3MBTL1 inh)
O=C(Nc1ccc(Cl)cc1)C(Cl)C(=O)c1ccccc1 (stereo not given)	G9a block 11.2µM (no result: L3MBTL1 inh)
COc1ccc(Nc2cc(C)nc3ncnn23)cc1	none (no result: G9a block, BAZ2B block, L3MBTL1 inh)
N=C1S/C(=C\c2ccco2)C(=O)N1c1nccs1	G9a block 35.5µM, BAZ2B block inconclusive, L3MBTL1 inh inconclusive
CCN(CC)CCCn1c(=S)[nH]c2ncccc2c1=O	G9a block 50µM, JMJD2A Tudor inh 8.9µM, HP1b binding inh inconclusive (no result: L3MBTL1 inh)
COc1ccc(NC(=O)C(OC(=O)CNC(=O)c2ccccc2)c2ccccc2)cc1F (stereo not given)	none (no result: G9a block, GLS inhibitor, HP1b binding inh, BAZ2B block, L3MBTL1 inh)
O=C(Nc1sc2c(c1C(=O)NCc1ccco1)CCCC2)c1cc(=O)c2ccccc2o1	none (no result: L3MBTL1 inh)
Cc1ccc(S(=O)(=O)NCC2CCC(C(=O)NCCc3ccc(Cl)cc3)CC2)cc1 (stereo not given)	none (no result: L3MBTL1 inh)
O=C(Nc1nnc(-c2cccnc2)o1)c1cccc([N+](=O)[O-])c1	BAZ2B block inconclusive (no result: GLS inhibitor, JMJD2A Tudor inh, HP1b binding inh, L3MBTL1 inh)
COc1ccccc1NS(=O)(=O)c1cc(N)ccc1N1CCOCC1	HP1b binding inh inconclusive (no result: G9a block, BAZ2B block)
COc1cccc(C(=O)NC2C(=O)N3C(C(=O)O)=C(COC(C)=O)CSC23)c1 (stereo not given)	BAZ2B block inconclusive, L3MBTL1 inh inconclusive
O=C(N/N=C/c1cc([N+](=O)[O-])ccc1O)Nc1ccccc1	JMJD2A Tudor inh inconclusive
CCN1CCN(C(=O)C(C)Nc2ccc(OC)cc2OC)CC1 (stereo not given)	G9a block 45µM, JMJD2A Tudor inh inconclusive, BAZ2B block inconclusive
COc1ccc(Nc2nccc(-c3cccc(N)c3)n2)cc1	BAZ2B block 56.2µM (no result: L3MBTL1 inh)
COc1cccc(/C=N/NC(=O)C(C)n2nnc3ccccc32)c1 (stereo not given)	GLS inhibitor inconclusive, JMJD2A Tudor inh 44.7µM
Cc1ccc(C2CC(=O)NC(SCc3ccccc3)=C2C#N)cc1 (stereo not given)	JMJD2A Tudor inh 89µM
